The target of the test is AMP-activated protein kinase, AMPK (Homo sapiens) (UniProt P54646+O43741+P54619+Q9UGJ0+Q9Y478+Q13131+Q9UGI9). The test is described as follows: AMP-dependent Kinase enzyme assay. An in vitro enzyme assay that detects ADP turnover that is directly proportional to AMPK activity. This uses naive AMPK that is activated during the assay with MK-8722. It is filed as functional. Also noted: scale not given: direction of the effect not stated beside the values. The settings on record: 30 µM.
For the molecule `COCC(O)CNC(=O)c1cc(COc2ccc3c(c2)CCCC3)on1` (centres undefined), the Percent Effect was -0.134%. In the case of `CCNC(=O)c1ccc(NC(=O)N(C)Cc2cc(C)on2)cc1`, the Percent Effect came to 16.8%.

As to `CCc1nnc(CN2CC(n3cccn3)C2)o1`, the Percent Effect was -3.56%.

On to `CN(CCCc1cnn(C)c1)Cc1cc2n(n1)CCCN(C)C2`, for which the Percent Effect was -6.92%. As for `CC(C)c1cc(C(=O)NCCc2nc(-c3cccnc3)n[nH]2)[nH]n1`, the Percent Effect was found to be 57.4%.

As for `N#Cc1cccc(N2CCC(CO)(CCCc3ccccc3)CC2)n1`, the Percent Effect is 6.03%. The same measure for `O=C(CNC(=O)c1ccccc1I)NCc1ccccc1F`: 4.78%; for `CC(C)(CNC(=O)c1ccco1)CNC(=O)c1ccco1`: -2.53%. The same measure for `CC(c1ncc(-c2ccccc2)o1)N1CCN(C(=O)N(C)C)CC1` (centres undefined): -7.85%; for `Cc1cnc(C(NC(=O)NCc2nc(C3CC3)no2)C2CC2)s1` (centres undefined): 0.145%; for `CC(C)CCc1noc(C[S+]([O-])CC(=O)NCc2ccccc2)n1` (centres undefined): -1.86%. The figure for `N#CCCN(C(=O)CCc1cscn1)c1ccc2c(c1)OCCO2` is -3.58%; for `NC(=O)CNC(=O)c1cc(Cn2cnc3ccccc32)[nH]n1` it is -3.37%; for `Cc1cc(C(=O)N2CCNC(=O)C2)c(C)n1CC(F)(F)F` it is 1.02%. Take `N#CC1(NC(=O)c2cc(Cl)ccc2OC(F)F)CCOCC1`: the Percent Effect was -2.23%.

On to `O=S1(=O)NC(C2CCCN(S(=O)(=O)N3CCCC3)C2)=Nc2ccccc21` (centres undefined), for which the Percent Effect amounted to 13.9%. The figure for `Cc1nccc(CN2Cc3nccn3CC2c2ccccc2)n1` (centres undefined) is 15%; for `CCc1nnc(Nc2cc(C)nc(C3CN(C(=O)C(C)C)CCO3)c2)s1` (centres undefined) it is -1.78%. Consider `Cc1noc(CN(C)c2ccccc2)n1`, for which the Percent Effect is 5.44%.

Regarding `COC(=O)c1ccc(C(=O)NCc2ccco2)nc1`, the Percent Effect is -1.39%. The same measure for `CN1CCOC(CNCC(=O)NCCc2ccc3c(c2)OCCO3)C1` (centres undefined): -5.82%; for `CN(C)c1nc(N)nc(CN2CCC(c3nc4ccccc4o3)CC2)n1`: -11.3%; for `COCC(NC(=O)c1cn2ccsc2n1)c1ccnn1C` (centres undefined): -19.1%.

`NCCc1cc(N2CCOCC2)nc(NC2CC2)n1`: the Percent Effect was 3.97%. As for `CCc1ccccc1OCCN(C)C(=O)CCN1CCCCO1`, the Percent Effect was 0.981%. On to `COc1ccc(C(=O)N2CCN(C(=O)CCCc3cn[nH]c3)CC2)cc1`, for which the Percent Effect stood at 3.5%. For the molecule `CSc1ccc(OCCN2CCNC(=O)CC2)cc1`, the Percent Effect is 9.33%. On to `O=C(Cc1c(F)cccc1Cl)Nc1cc(N2CCCC2)ncn1`, for which the Percent Effect is 4.4%. For the molecule `Cc1ccnc(C2(C)CCCN2S(=O)(=O)c2ccccc2)n1` (centres undefined), the Percent Effect was -5.61%.

In the case of `CNc1nc(C(=O)N2CCCn3nc(C(=O)N4CCCC4)cc3C2)cs1`, the Percent Effect was found to be 10.6%. The figure for `CC(C)Cc1ncc2c(n1)CN(c1cc(NCCO)nc(N)n1)C2` is -165%; for `CCN(CC)c1nc2sc(C(=O)N3CCNC(=O)C3)cc2s1` it is 3.77%. `CC(O)C1CCN(C(=O)CCOc2ccccc2F)CC1` (centres undefined): the Percent Effect stood at 4.43%. Turning to `O=C(NCc1ccnc(OCC2CC2)c1)C1Cc2ccccc2O1` (centres undefined), the Percent Effect was -4.29%. In the case of `OC(CNCCc1nnc2ccccn12)c1ccc2c(c1)OCO2` (centres undefined), the Percent Effect turned out to be 17.2%.

In the case of `CC(C)c1noc(CN2CCN(C(=O)OC(C)(C)C)C(C)C2)n1` (centres undefined), the Percent Effect is -3.51%.

As to `NC(=O)CN1CCC(c2noc3cc(F)ccc23)CC1`, the Percent Effect was found to be 12.7%. The same measure for `CN(C)c1nc2sc(C(=O)N3CCN(C(=O)OC(C)(C)C)CC3)cc2s1`: 63.5%.

As for `COC(=O)C(NC(=O)c1ccc(C)cc1C)c1cccnc1` (centres undefined), the Percent Effect came to 2.32%.

The values above are taken from ChEMBL document CHEMBL3988442, “University of Dundee, Small-Polar-MMV Screening Library” (2021).
